Results as given in PubChem BioAssay AID651821 (The Scripps Research Institute Molecular Screening Center, 2012).
Screen size: about 370,000 compounds; about 4,700 (1.3%) were called active.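 How the source made its calls: active means inhibition above the plate cutoff, the mean of all test compounds on that plate plus 3 SD (cut at about 35% in these data); inactive means the rest.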 The full list was thinned out, with actives kept by preference.

Test: binders of r(CAG) RNA repeats, primary screen, biochemical, fluorescence (AID 651821);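 further: 0% = DMSO alone and 100% = 100 µM mitoxantrone as full dye displacement; higher means more dye released from RNA so lower well fluorescence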
Conditions: r(CAG) RNA repeat, TO-PRO-1 dye displacement fluorescence; at 3 µM; stronger effect = higher value
For `COc1ccc(CNC(=O)CCC(=O)Nc2nnc(C(C)C)s2)cc1`, the inhibition was -3.44% (inactive).
In the case of `Cc1cc(C)cc(OCC(=O)Nc2ccc(N3CCOCC3)cc2N2CCOCC2)c1`, the inhibition is reported as -4.13% (inactive).
For `Nn1c(SCC(=O)Nc2ccc(S(N)(=O)=O)cc2)nnc1-c1n[nH]c2c1CCC2`, the inhibition was 3.81% (inactive).
For `Cc1ccc(CSCC(N)C(=O)O)cc1` (stereo not drawn), the inhibition was 5.4% (inactive).
In the case of `COC(=O)C[C@@H]1CC[C@@H]2[C@H](COc3ccc(NC(=O)c4cccc(F)c4)cc3C(=O)N2C)O1`, the inhibition is reported as -0.86% (inactive).
With `NS(=O)(=O)c1ccc(NC(=O)COC(=O)C2(c3ccc(F)cc3)CCCC2)cc1` the inhibition was 18.1% (inactive).
In the case of `N#Cc1c(-c2ccc(Cl)cc2)c2c([nH]c1=S)CCCC2`, the inhibition is reported as 17.9% (inactive).
For `COc1ccc(S(=O)(=O)N(CC(=O)N/N=C/c2ccc(C(=O)O)cc2)Cc2ccccc2)cc1OC`, the inhibition was 25.2% (inactive).
With `CCOc1ccc(C(=O)Nc2ccc(S(=O)(=O)Nc3cc(C)on3)cc2)cc1` the inhibition was 39.1% (active).
In the case of `O=[N+]([O-])c1ccc(NS(=O)(=O)c2ccccc2)c(Cl)c1`, the inhibition is reported as 6.07% (inactive).
With `CC(=O)Oc1ccc(N(C(C)=O)S(=O)(=O)c2ccc3ccccc3c2)cc1Br` the inhibition was 2.18% (inactive).
With `COc1ccc(OCC(=O)Nc2nnc(-c3ccco3)s2)cc1` the inhibition was 35.6% (active).
For `CO[C@@H]1[C@@H](OC(N)=O)[C@@H](O)C(Oc2ccc3c(O)c(NC(=O)c4ccc(O)c(CC=C(C)C)c4)c(=O)oc3c2C)OC1(C)C` (stereo partly drawn), the inhibition was 49.8% (active).
For `Cc1ccccc1OS(=O)(=O)c1cccc([N+](=O)[O-])c1`, the inhibition was 0.69% (inactive).
For `CC1(C(=O)NS(=O)(=O)Cc2cccc(Cl)c2)CCN1C(=O)Cc1ccc(Cl)cc1Cl` (stereo not drawn), the inhibition was 42.9% (active).
In the case of `O=c1cc(CN2CCN(S(=O)(=O)/C=C/c3ccccc3)CC2)c2ccc(O)cc2o1`, the inhibition is reported as 40% (active).
For `O=C(CSc1nnc(-c2ccccn2)n1-c1ccccc1)Nc1ccc2cn[nH]c2c1`, the inhibition was 3.05% (inactive).
With `CCOC(=O)[C@]12CCCC3=C1N(CCC3)C(=O)[C@@H](CC(=O)NCc1cccs1)C2` the inhibition was -1.37% (inactive).
With `COC(=O)C1=C(C)N(Cc2ccc(F)cc2)C(=S)NC1c1cccc(Cl)c1` (stereo not drawn) the inhibition was 3.4% (inactive).
In the case of `CC1CCN(S(=O)(=O)c2nnc(NC(=O)COc3ccccc3F)s2)CC1`, the inhibition is reported as 8.39% (inactive).
For `Cc1cc(C(=O)NN=C/C=C/c2ccco2)n[nH]1`, the inhibition was 12% (inactive).
In the case of `CC(=O)N1CCCN(C2=Nc3ccccc3Sc3ccccc32)CC1`, the inhibition is reported as -1.49% (inactive).
For `CCOC(=O)c1ccccc1N1C(=O)C2Sc3[nH]c(=O)sc3C(/C=C/c3ccccc3)C2C1=O` (stereo not drawn), the inhibition was 54% (active).
With `CCCCCCN1CCS(=O)(=O)N(Cc2ccc(C(F)(F)F)cc2)C(C(=O)OC)C1` (stereo not drawn) the inhibition was 0.66% (inactive).
For `Cc1ccc2c(CN3CCN(S(=O)(=O)c4ccccc4C(F)(F)F)CC3)cc(=O)oc2c1`, the inhibition was 10% (inactive).
With `Nc1nc2c(ncn2[C@@H]2O[C@H](C(=O)N[C@@H](Cc3ccccc3)C(=O)NCc3ccccc3)[C@@H](O)[C@H]2O)c(=O)[nH]1` the inhibition was 3.57% (inactive).
With `CC1CN(S(=O)(=O)c2ccc(C(=O)Nc3sccc3C(N)=O)cc2)CC(C)O1` (stereo not drawn) the inhibition was 11.2% (inactive).
For `CCn1cc(C(=O)NCC2COc3ccccc3O2)c2cc(OC)c(OC)cc2c1=O` (stereo not drawn), the inhibition was 53.3% (active).
For `COc1cccc(NC(=O)c2ccccc2N(Cc2ccccc2)S(C)(=O)=O)c1`, the inhibition was 4.73% (inactive).
In the case of `Cc1ccc(C(=O)C2CCN(CC(=O)NCCC(C)C)CC2)cc1`, the inhibition is reported as -4.12% (inactive).
For `CCC(Oc1ccccc1C)C(=O)Nc1ccc(S(=O)(=O)Nc2cc(C)on2)cc1` (stereo not drawn), the inhibition was 20.8% (inactive).
With `Cc1ccccc1S(=O)(=O)NC(=O)C1(C)CCN1C(=O)Cc1ccc(Cl)cc1Cl` (stereo not drawn) the inhibition was 32.5% (inactive).
With `COc1ccc(-n2c(COc3ccc(C)cc3)nnc2SCC(=O)Nc2ccc(Oc3ccccc3)cc2)cc1` the inhibition was 5.38% (inactive).
In the case of `C=CCN1C(=O)[C@H](CC(=O)N2CCN(C(=O)OCC)CC2)[C@@]2(C(=O)OCC)CCCC=C12`, the inhibition is reported as 0.1% (inactive).
With `COc1cccc(CNC(=O)C2CCCN(c3nc4ccccc4o3)C2)c1OC` (stereo not drawn) the inhibition was 4.36% (inactive).
In the case of `Cc1c(NC(=O)Nc2cccc([N+](=O)[O-])c2)c(=O)n(-c2ccccc2)n1C`, the inhibition is reported as -1.07% (inactive).
For `COC(=O)[C@]12C[C@H](CC(=O)NCc3ccc(C)o3)C(=O)N(CCC3=CCCCC3)C1=C[C@H](C(C)(C)C)O[C@@H]2C`, the inhibition was 0.73% (inactive).
In the case of `Cc1ccc(S(=O)(=O)N2[C@@H](c3ccccc3F)C(C(=O)O)=CC[C@H]2c2ccc(Cl)cc2)cc1`, the inhibition is reported as 60.2% (active).
In the case of `Cc1ccc(-n2c(SCC(=O)Nc3ccc(S(=O)(=O)Nc4nccs4)cc3)nnc2-c2ccccn2)cc1`, the inhibition is reported as 69.8% (active).
In the case of `N#Cc1c(NC(=O)C2CC(Cl)=CCC2C(=O)O)sc2c1CCCCC2` (stereo not drawn), the inhibition is reported as 42.8% (active).
In the case of `O=C1Nc2cc(C(=O)N3CCN(c4ccc(F)cc4)CC3)ccc2NC1CSCc1cccc(F)c1` (stereo not drawn), the inhibition is reported as 14.7% (inactive).
For `COc1ccccc1-c1ccc([C@@H]2C[C@H]3[C@H](CON3C)CN2S(=O)(=O)c2cc(Cl)cc(Cl)c2)cc1`, the inhibition was 5.7% (inactive).
In the case of `O=C(C1CCN(S(=O)(=O)c2ccc(Br)s2)CC1)N1CCN(C2CCCCC2)CC1`, the inhibition is reported as -5.64% (inactive).
With `COc1cccc(/C=N/Nc2ccc(S(=O)(=O)Nc3ccccc3C(=O)O)cc2[N+](=O)[O-])c1O` the inhibition was 93.8% (active).
For `COc1ccc(NC(=O)N(C)C[C@@H]2OCCCC[C@@H](C)Oc3ccc(NC(=O)NC4CCCCC4)cc3C(=O)N([C@H](C)CO)C[C@@H]2C)cc1`, the inhibition was 10% (inactive).
In the case of `C=CCN1C(=O)[C@@H](CC(=O)N2CCN(C(=O)OCC)CC2)[C@]2(C(=O)OCC)CCCCC/C=C/12`, the inhibition is reported as 1.94% (inactive).
With `CC(=O)Nc1ccc(S(=O)(=O)Nc2ccc(-c3ccc4nnc(C)n4n3)cc2)cc1` the inhibition was 6.21% (inactive).
With `CCCCCCCCN1C(=O)[C@@H](CC(=O)NCc2ccc(C)o2)C[C@@]2(C(=O)OC)C1=C[C@H](C(C)(C)C)O[C@@H]2C` the inhibition was 1.42% (inactive).
In the case of `Cc1cccc(NC(=O)C[C@H]2CC[C@H]3[C@@H](COc4ccc(NC(=O)Nc5ccccc5)cc4C(=O)N3C)O2)c1`, the inhibition is reported as 10.2% (inactive).
In the case of `Cc1cc(OC(C)C(=O)Nc2ccc(S(=O)(=O)Nc3onc(C)c3C)cc2)cc(C)c1Cl` (stereo not drawn), the inhibition is reported as 75.6% (active).
With `CCC1CCCCN1C(=S)NC(=O)c1ccco1` (stereo not drawn) the inhibition was 0.91% (inactive).
In the case of `CC(=NNC(N)=O)c1ccc(Cl)c(-n2cccc2)c1`, the inhibition is reported as 1.94% (inactive).
For `CCOc1ccc(Br)cc1S(=O)(=O)Nc1ccc(S(=O)(=O)Nc2cc(C)on2)cc1`, the inhibition was 14.9% (inactive).
For `COC(=O)c1c(C)oc2ccc(N(C(=O)Oc3ccccc3)S(=O)(=O)c3ccccc3)cc12`, the inhibition was 5.17% (inactive).
In the case of `CCC(C)C(N=C1NS(=O)(=O)c2ccccc21)C(=O)N1CCC(C)CC1` (stereo not drawn), the inhibition is reported as -5.03% (inactive).
For `O=S1(=O)c2ccc(Br)cc2OC[C@H](Cc2ccccc2)N1Cc1cn(Cc2ccccc2)nn1`, the inhibition was 9.1% (inactive).
With `C[C@@H]1CN([C@@H](C)CO)S(=O)(=O)c2ccc(-c3ccc(C(=O)N(C)C)cc3)cc2O[C@@H]1CN(C)Cc1ccccc1C(=O)O` the inhibition was 3.43% (inactive).
For `O=C(c1ccc2c(c1)OCO2)N1CCNc2ccccc2C1`, the inhibition was 2.38% (inactive).
For `O=S(=O)(NC(=S)Nc1ccccc1)c1ccc(F)cc1`, the inhibition was 1.19% (inactive).
In the case of `COC(=O)[C@]12C[C@H](CC(=O)N3CCOCC3)C(=O)N(Cc3ccc(Cl)cc3Cl)C1=C[C@H](COCc1ccccc1)O[C@@H]2C`, the inhibition is reported as 4.28% (inactive).
In the case of `Cc1ccc(NC(=O)N2CCC(c3nc4c(nnn4Cc4c(F)cccc4Cl)c(=O)[nH]3)CC2)cc1`, the inhibition is reported as 3.25% (inactive).
In the case of `O=C1OC(NC(=O)c2ccccc2)C(N2CCOCC2)=C1Cl` (stereo not drawn), the inhibition is reported as -0.63% (inactive).
With `CC(=N\NC(=O)c1cc(Br)ccc1O)/C(=N/O)C(=O)Nc1ccccc1` the inhibition was 36.5% (active).
With `CC1CC1C(=O)OCC(=O)c1c(N)n(C)c(=O)n(C)c1=O` (stereo not drawn) the inhibition was -4.36% (inactive).
In the case of `N#Cc1ccc(C(C(=O)NCc2ccccc2)n2c(=O)c(-c3ccco3)nc3ccccc32)cc1` (stereo not drawn), the inhibition is reported as 38.9% (active).
In the case of `COC(=O)C1CN(Cc2ccc(F)cc2)CCS(=O)(=O)N1Cc1ccc(Cl)cc1` (stereo not drawn), the inhibition is reported as 2.48% (inactive).
With `Nn1c(SCC(=O)N2c3ccccc3Sc3ccccc32)nnc1-c1n[nH]c2c1CCC2` the inhibition was 12.9% (inactive).
For `Cn1c2ccccc2c2cc(/C=C(\NC(=O)c3ccccc3)C(=O)NCC(=O)O)ccc21`, the inhibition was 35.8% (active).
With `COc1ccc(CSc2nnc(SCC(=O)Nc3ccccc3C(F)(F)F)s2)cc1` the inhibition was 0.71% (inactive).
In the case of `COC(=O)c1c(-c2ccc(OC)cc2)c2c(c3c4ccccc4n(S(=O)(=O)c4ccc(C)cc4)c13)C(=O)N(C)C2`, the inhibition is reported as 14.9% (inactive).
For `Cc1ccc(C)c(CN2CCC(CNC(=O)C3CCCN(c4ncnc5c4nc4n5CCCCC4)C3)CC2)c1` (stereo not drawn), the inhibition was -1.34% (inactive).
With `Cc1[nH]c2ccccc2c1CC(=O)Nc1ccc(Nc2cccnc2)c(-c2cccc(Cl)c2)c1` the inhibition was 14.1% (inactive).
With `CC(=O)Oc1c(C(=O)c2nnc(C)o2)c(=O)n(Cc2ccccc2)c2ccccc12` the inhibition was 2.47% (inactive).
With `COc1ccc(Cl)cc1C=CC=NNC(=O)c1ccncc1` the inhibition was 1.27% (inactive).
In the case of `O=C(NCc1ccco1)C1CCCN(S(=O)(=O)c2ccc(Cl)s2)C1` (stereo not drawn), the inhibition is reported as -0.27% (inactive).
For `Cc1c(CC(=O)NCC(=O)NCC(=O)O)c(=O)oc2cc3oc4c(c3cc12)CCCC4`, the inhibition was 11.3% (inactive).
With `Cc1cc(C)c2nc(-c3ccco3)cc(C(=O)O)c2c1` the inhibition was 67.3% (active).
For `Cc1ccc(C(=O)Oc2coc(CSc3nnc(NC(=O)c4cccs4)s3)cc2=O)cc1C`, the inhibition was 68.7% (active).
For `O=C(Nc1cccc(Cl)c1)OC1CC2CC1[C@H]1CCCCN1[C@H]2Cc1ccccc1` (stereo partly drawn), the inhibition was 7.48% (inactive).
For `N#Cc1ccc(OC[C@@H](O)CN2CCC(C(O)(c3ccccc3)c3ccccc3)CC2)c(F)c1`, the inhibition was -3.22% (inactive).
For `O=C(NC1CCCCN(Cc2ccc(Cl)cc2)C1=O)c1ccc(Br)cc1` (stereo not drawn), the inhibition was 2.36% (inactive).
For `CCCCCCC(=O)Nc1nc(C)c(-c2csc(Nc3cccc(OC)c3)n2)s1`, the inhibition was 28.5% (inactive).
With `COC(=O)[C@]12C[C@H](CC(=O)NCC34CC5CC(CC(C5)C3)C4)C(=O)N(Cc3ccc(Cl)cc3Cl)C1=C[C@H](COCc1ccccc1)O[C@@H]2C` the inhibition was 10.5% (inactive).
